# Sampled rows, rich in hits. Any-hit rate of the full collection: about 2.9%.
# SNCA expr inhib – reduces expression of the alpha-synuclein gene. HEK-293 SNCA-luciferase knock-in, luminescence, 24 h. Potency, µM (highest dose often 57.2 µM), without a hit: at the top dose activity change, negative = inhibition, hits mostly inhibitors. 140,000 compounds, 0.17% hits;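 further: potency means the concentration at half of the fitted maximal effect; plate controls were DMSO cells for no effect and cell-free wells for full effect; nearly all actives have a fitted effect of over 45% in size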
# SNCA viab count – cell viability loss counter-screen; HEK-293-SNCA-luc viability, GF-AFC fluorescence, 24 h; Potency, µM (highest dose often 57.1 µM), without a hit: at the top dose activity change, negative = cytotoxicity, most hits filed as cytotoxic; 150,000 compounds, 0.12% hits; AID 1671193;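 further: potency means the concentration at half of the fitted maximal effect; 0% = DMSO-treated cells and -100% = medium-only wells without cells; nearly all actives have a fitted effect of over 30% in size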
#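 Cytotoxicity counterscreen: after 24 h compound treatment of genome-edited SNCA-luciferase HEK-293 cells, live-cell protease substrate GF-AFC read by fluorescence after 30 min; activity scaled between DMSO (0%) and medium-only (-100%), curves Hill-fitted.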
# IP6K1 inh – blocks human inositol hexakisphosphate kinase 1; IP6K1 kinase, ADP-Glo luminescence, 2 h; stronger effect = lower value; AID 1645851; activity change, % (series mostly up to about 58 µM); 140,000 compounds, 0.81% hits; Q92551; in the data active means activity change below about -25%; further: on the % scale 0 is the no-effect control and ±100 the full control effect
#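 ADP-Glo luminescence measures ADP made by human IP6K1 during a 2 h RT reaction with ATP/IP6 (mix at 1.3 mM/130 uM); top library doses 57.5 and 19.1 uM final.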
# KDM5B inh – inhibitors of human KDM5B histone demethylase | KDM5B demethylase, FDH-coupled NADH fluorescence (FDH is formaldehyde dehydrogenase) | Potency, µM (doses to about 57.7 µM), hits mostly inhibitors | 220,000 compounds, 2.6% hits; further: potency means the concentration at half of the fitted maximal effect; 0% is about no effect; nearly all actives have a fitted effect of over 70% in size
# Target sequence (Q9UGL1 whole entry, looked up): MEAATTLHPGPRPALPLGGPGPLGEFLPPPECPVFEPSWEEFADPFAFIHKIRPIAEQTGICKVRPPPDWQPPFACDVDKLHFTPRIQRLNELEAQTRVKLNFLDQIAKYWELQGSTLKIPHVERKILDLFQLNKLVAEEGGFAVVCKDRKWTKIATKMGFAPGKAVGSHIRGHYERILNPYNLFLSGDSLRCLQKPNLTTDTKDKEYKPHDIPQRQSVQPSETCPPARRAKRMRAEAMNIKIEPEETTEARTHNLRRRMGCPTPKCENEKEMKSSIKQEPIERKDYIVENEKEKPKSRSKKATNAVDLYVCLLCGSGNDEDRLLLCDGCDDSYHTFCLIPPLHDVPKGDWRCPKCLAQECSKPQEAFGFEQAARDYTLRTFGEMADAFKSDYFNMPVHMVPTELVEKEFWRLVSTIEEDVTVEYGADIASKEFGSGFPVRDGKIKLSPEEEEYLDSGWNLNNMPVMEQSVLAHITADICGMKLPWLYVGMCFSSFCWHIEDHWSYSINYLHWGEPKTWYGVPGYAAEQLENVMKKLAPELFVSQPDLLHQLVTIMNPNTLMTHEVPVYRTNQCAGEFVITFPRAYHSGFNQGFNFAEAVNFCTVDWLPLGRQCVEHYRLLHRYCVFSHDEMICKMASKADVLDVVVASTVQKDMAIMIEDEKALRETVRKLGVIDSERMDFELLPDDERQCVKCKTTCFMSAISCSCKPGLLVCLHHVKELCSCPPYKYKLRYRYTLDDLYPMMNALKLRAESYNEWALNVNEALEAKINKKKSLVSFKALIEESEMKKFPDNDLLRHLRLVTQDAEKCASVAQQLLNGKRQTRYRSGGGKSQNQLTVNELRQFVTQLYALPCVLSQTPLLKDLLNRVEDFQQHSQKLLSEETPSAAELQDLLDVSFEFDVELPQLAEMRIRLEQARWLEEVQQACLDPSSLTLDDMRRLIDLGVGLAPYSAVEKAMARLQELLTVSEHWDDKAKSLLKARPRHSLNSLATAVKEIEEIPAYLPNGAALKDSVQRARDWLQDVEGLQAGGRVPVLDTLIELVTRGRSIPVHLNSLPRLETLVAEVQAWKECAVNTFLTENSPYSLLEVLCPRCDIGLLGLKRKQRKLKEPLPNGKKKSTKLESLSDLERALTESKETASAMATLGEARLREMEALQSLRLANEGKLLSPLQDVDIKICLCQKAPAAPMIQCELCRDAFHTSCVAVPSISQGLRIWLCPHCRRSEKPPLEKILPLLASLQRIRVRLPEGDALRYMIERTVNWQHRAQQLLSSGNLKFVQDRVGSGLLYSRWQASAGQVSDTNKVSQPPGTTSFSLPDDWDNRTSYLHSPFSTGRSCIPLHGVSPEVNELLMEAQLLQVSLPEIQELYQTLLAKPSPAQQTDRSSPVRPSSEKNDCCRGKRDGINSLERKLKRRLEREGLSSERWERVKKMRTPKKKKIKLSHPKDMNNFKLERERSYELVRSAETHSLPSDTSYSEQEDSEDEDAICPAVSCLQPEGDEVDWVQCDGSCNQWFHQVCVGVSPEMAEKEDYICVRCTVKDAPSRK
#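 Here, H3K4me3 peptide (12.5 µM in substrate mix) is demethylated by KDM5BΔAP, 200 nM final, after 10 min compound exposure. Formaldehyde product is coupled through FDH (0.25 U/mL in mix) to NADH fluorescence; 30-min ΔRFU feeds dose-response curves.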
# IP6K1 inh cnf – human IP6K1 inhibition, confirmatory; shares compounds with IP6K1 inh; recombinant IP6K1 kinase, ADP-Glo luminescence, 2 h; Potency, µM (series often up to 49 µM), inactives show at the highest dose activity change, negative = inhibition, hits mostly inhibitors; 1,200 compounds, 13% hits; further: potency means the concentration at half of the fitted maximal effect; on the % scale 0 is the no-effect control and ±100 the full control effect; nearly all actives have a fitted effect of over 65% in size
# * hit, by the source's call; i = inactive; ? = inconclusive; nt = no result shown; [ ] = remark or other dose. Unless noted, the call rests on the fitted dose curve; in most records, active means well fitted curve in the direction sought with a large enough effect; inconclusive means small, poorly fitted or top-dose-only effect, or another doubt; inactive means no such curve, though single readings can be large; an effect the other way counts as inactive or inconclusive.
SMILES,SNCA expr inhib,SNCA viab count,IP6K1 inh,KDM5B inh,IP6K1 inh cnf
CCOC(=O)c1ccc(NC(=O)CSc2nc3cc4ccccc4cc3[nH]2)cc1,-2%,-6%,-26*,?,15%
CC(CCc1ccco1)NC(=O)CCc1nnc2ccc(N3CCN(C)CC3)nn12 (stereo not drawn),nt,nt,nt,i,nt
CC(C)Cn1c(=O)c2ccccc2n2c(CCC(=O)NCc3ccc(Cl)cc3)nnc12,6%,2%,-28*,?,-3%
Cc1c(Cl)cccc1NC(=O)CSc1nc(=O)[nH]c2c1CCCC2,-4%,-2%,-27*,i,-16%
Cc1ccoc1C(=O)N1C[C@@H](CO)[C@H](c2ccccn2)C1,21%,-8%,-40*,i,11%
COc1ccc2nc(SCC(O)c3cccc(Br)c3)[nH]c2c1 (stereo not drawn),11%,-3%,-44*,?,-19%
N#Cc1c(N)n[nH]c1CCCNC(=O)c1cn(-c2ccccc2)nc1-c1ccccc1,nt,nt,nt,i,nt
Cc1c(CN2CCCC23CCN(c2ccc(C(F)(F)F)cn2)CC3)cc(C#N)n1C,31%,-5%,8,?,nt
CCc1ccccc1N(CC)C(=O)c1cc2c(s1)-c1ccccc1SC2,18%,9%,-26*,?,-6%
Cc1nc(-c2ccc(OCC(C)C)c(C#N)c2)sc1C(=O)O,46%[25.6 µM],6%[23.9 µM],-49*,nt,6.5µM*
CCCNc1c(NC(=O)Nc2ccc(CC)cc2)c(=O)oc2ccccc12,nt,nt,nt,i,nt
Cc1ccc(/C=C/c2onc(C)c2S(=O)(=O)N2CCC(C(=O)N(CCC(C)C)Cc3ccco3)CC2)cc1,9%,3%,-38*,i,-9%
C=CCNC(=O)[C@@H]1Cc2cn(Cc3cc(C)on3)c3cccc(c23)[C@H](CC(C)C)N1,?,?,-15,?,nt
Cc1ccc(-c2csc3ncnc(Nc4ccc(C(=O)O)cc4)c23)cc1,22%,-6%,-25*,i,-25%
CCC(O)C(=O)N1CCc2onc(-c3ccc(-c4ccccc4)cc3)c2C1 (stereo not drawn),45%,?,-47*,i,?
COc1ccc(C(=O)N[C@@H]2CCC[C@@H]2C(=O)NCc2ccc(C)c(C)c2)cc1,-19%,-25%,16,i,nt
CNC(=O)c1ccc(NC(=O)c2nsc3ccccc23)cc1,-71%,-7%,-27*,i,?
O=C(Nc1ccccc1C(F)(F)F)n1ncc2cc(Cl)ccc21,12%,-2%,-8,i,nt
COc1ccc(OC)c([C@@H]2Nc3ccc(C(=O)O)cc3[C@@H]3C=CC[C@@H]32)c1,16%,5%,-27*,?,?
CO/N=C(\C(=O)N[C@@H]1C(=O)N2C(C(=O)O)=C(CSc3nc(=O)c(O)nn3C)CS[C@H]12)c1csc(N)n1,-7%[25.6 µM],-18%[23.9 µM],-79*,nt,?
CC(C)CCNS(=O)(=O)c1ccc(N2CCCCS2(=O)=O)cc1,-16%,-2%,-30*,i,-16%
O=C(CCC1CCN(c2cc(NC3CC3)ncn2)CC1)NCCN1CCCCC1,?,-8%,16,i,nt
Cc1cccc(OC(=O)c2snnc2C)c1C,-8%,-7%,-18,i,nt
Cc1ccc(-c2cc3c(nc2-c2ccccc2)nc(C(=O)NCCN(C)C)n3C)cc1,8%[87.6 µM],-22%[87.6 µM],9,i,nt
Cc1ccccc1NC(=O)CSc1nc(=O)[nH]c2c1CCCC2,nt,nt,nt,i,nt
SMILES,SNCA expr inhib,SNCA viab count,IP6K1 inh,KDM5B inh,IP6K1 inh cnf
COc1ccc(N2CCN(C(=O)C3CCN(S(=O)(=O)c4cnc[nH]4)CC3)CC2)cc1,5%,-9%,-29*,i,13%
Cc1cc(CNC(=O)c2cc(-c3ccc(N4CCOCC4)cc3)cc3c2OCCN3C)no1,-11%,3%,-21,?,nt
Cc1ccc(S(=O)(=O)n2nc(C)c(S(=O)(=O)N3CCCCCC3)c2C)cc1C,25%,-1%,-27*,?,4%
CN(Cc1ccc2nsnc2c1)Cc1cc2n(n1)CCCNC2,4%,0%,-25*,?,-7%
O=C(Nc1ccccc1-c1cn2c(CN3CCNCC3)csc2n1)c1cnc2ccccc2n1,7%,?,-29*,nt,?
O=C(NCc1ccc(F)c(F)c1)c1nc2sccn2c1-c1ccc(F)cc1,-12%,-9%,15,nt,nt
CC(Sc1nnnn1Cc1ccccc1)C(=O)c1cccc(Cl)c1 (stereo not drawn),nt,nt,nt,i,nt
CC(=O)Nc1ccc(-n2c(CCC(=O)O)ccc2-c2ccc(Br)cc2)cc1,-8%,2%,-41*,?,-8%
O=C(c1ccccn1)N1CC(Oc2ccc(F)c(F)c2)C1,41%[87.6 µM],9%[87.6 µM],1,i,nt
O=C(/C=C/c1c(-c2ccccc2)[nH]c2ccccc12)C(F)(F)F,nt,nt,nt,i,nt
COc1cccc(-c2cc3c(=O)n(CCNC(=O)c4ccc(Cl)cc4)ccn3n2)c1,4%,2%,-7,?,nt
CCc1nc2nc(C)cc(Nc3cccc(C)c3C)n2n1,20%,-5%,-33*,i,?
O=C(CCC(=O)OCc1ccc(Br)cc1)Nc1ccc2c(c1)oc1ccccc12,nt,nt,nt,i,nt
COc1ccccc1-c1cnc(Nc2ccc3c(c2)OCCO3)c2c1CCO2,128%[87.6 µM],-13%[87.6 µM],-26*,35µM*,-17%
COc1ccc(NC(=O)c2ccc3c(SCC(=O)O)c4c(nc3c2)CCCC4)c(OC)c1,-20%,-5%,-26*,?,6%
CNC(=O)c1cccc(-c2cnc3[nH]cc(CC(=O)Nc4ccccc4Cl)c3c2)c1,56%[87.6 µM],?,-26*,i,?
O=C1CC2(C(=O)Nc3ccccc32)c2sc(C(=O)O)c(-c3ccc(Cl)cc3)c2N1 (stereo not drawn),nt,nt,nt,i,nt
O=C(NC1CCN(c2cc(-c3cccs3)[nH]n2)C1)c1ccc(F)cc1F (stereo not drawn),-14%,-12%,-4,?,nt
COc1cccc(NC(=O)CSc2ncc(S(=O)(=O)c3ccc(C)c(C)c3)c(=O)[nH]2)c1,?,15%,-29*,i,?
Cc1cc(Nc2nc(NC(C)c3ncc(F)cn3)ncc2Cl)n[nH]1 (stereo not drawn),nt,-5%,-1,nt,-11%
S=C(NCCC(c1ccccc1)c1ccccc1)Nc1ccc(Cl)cc1Cl,nt,nt,nt,i,nt
Cn1ncc2c(C(=O)NCCc3ccccn3)cc(-c3cccc(C(F)(F)F)c3)nc21,nt,nt,5,nt,nt
Cc1ccc(C(=O)N2CCN(c3ccc4nnc(-c5ccccc5)n4n3)CC2)cc1,nt,nt,4,nt,nt
Cn1nnnc1Sc1ncnc2scc(Br)c12,nt,nt,nt,nt,-15%
CC1(C)Cc2c(sc(NC(=O)C(=O)NCCO)c2C#N)CO1,nt,nt,nt,i,nt
COc1ccc(S(=O)(=O)N2CCC3(CC2)CC(N2CCOCC2)CCO3)cc1 (stereo not drawn),-25%,-8%,-26*,i,-16%
CCOc1ccccc1NC(=O)n1ncc2cc(Cl)ccc21,155%,1%,-37*,i,-6%
O=C1CC(C(=O)Nc2ccc(Br)cc2)c2ccc(F)cc2N1 (stereo not drawn),nt,nt,nt,i,nt
Cn1nc(C2CCCNC2)c2c(C(=O)NCC(F)(F)F)cc(C3CC3)nc21 (stereo not drawn),15%,2%,4,?,nt
